A selection: hits, their analogues and other compounds. The true share with any hit is near 2.9%.
ADAM10 inh – inhibitors of human ADAM10. inhibition, % at 7 µM. AID 720582. hit rate 0.62% among 370,000. recombinant ADAM10, EDANS/DABCYL FRET peptide cleavage, 3 h;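 active means inhibition above a per-campaign cutoff equal to the mean of compounds falling between control-based bounds plus 3 SD, cut at about 20% in these data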
PLCg1 inh – PLC-gamma1 (human) inhibition, primary screen. P19174. purified PLC-gamma1, fluorogenic substrate, fluorescence. inhibition, % at 12.2 µM. hit rate 0.84% among 370,000; in the data active means inhibition above about 9.5%
ADAM17 inh – ADAM17 inhibition, QFRET primary screen | P78536 | recombinant ADAM17, EDANS/DABCYL FRET peptide cleavage | inhibition, % at 6.95 µM | hit rate 0.83% among 370,000;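 active means inhibition above the mean of compounds lying between control limits plus 3 SD, set per campaign, cut at about 8.5% in these data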
proKLK7 act – activators of human kallikrein-7 zymogen; hit rate 0.9% among 370,000; purified proKLK7, EDANS-DABCYL substrate fluorescence; 100% is mature enzyme control, 0% vehicle; AID 652039; activation, % at 7 µM;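 active means activation above the mean of all tested compounds plus 3 SD, computed per campaign excluding outliers beyond control limits, cut at about 13% in these data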
PLC-beta3 inh – blocks human PLC-beta3 enzyme activity | hit rate 0.18% among 370,000 | AID 720704 | Purified PLC-beta3, fluorogenic substrate, fluorescence | inhibition, % at 12.2 µM | Q01970; in the data active means inhibition above about 11%
Target sequence (Q01970 whole entry, looked up): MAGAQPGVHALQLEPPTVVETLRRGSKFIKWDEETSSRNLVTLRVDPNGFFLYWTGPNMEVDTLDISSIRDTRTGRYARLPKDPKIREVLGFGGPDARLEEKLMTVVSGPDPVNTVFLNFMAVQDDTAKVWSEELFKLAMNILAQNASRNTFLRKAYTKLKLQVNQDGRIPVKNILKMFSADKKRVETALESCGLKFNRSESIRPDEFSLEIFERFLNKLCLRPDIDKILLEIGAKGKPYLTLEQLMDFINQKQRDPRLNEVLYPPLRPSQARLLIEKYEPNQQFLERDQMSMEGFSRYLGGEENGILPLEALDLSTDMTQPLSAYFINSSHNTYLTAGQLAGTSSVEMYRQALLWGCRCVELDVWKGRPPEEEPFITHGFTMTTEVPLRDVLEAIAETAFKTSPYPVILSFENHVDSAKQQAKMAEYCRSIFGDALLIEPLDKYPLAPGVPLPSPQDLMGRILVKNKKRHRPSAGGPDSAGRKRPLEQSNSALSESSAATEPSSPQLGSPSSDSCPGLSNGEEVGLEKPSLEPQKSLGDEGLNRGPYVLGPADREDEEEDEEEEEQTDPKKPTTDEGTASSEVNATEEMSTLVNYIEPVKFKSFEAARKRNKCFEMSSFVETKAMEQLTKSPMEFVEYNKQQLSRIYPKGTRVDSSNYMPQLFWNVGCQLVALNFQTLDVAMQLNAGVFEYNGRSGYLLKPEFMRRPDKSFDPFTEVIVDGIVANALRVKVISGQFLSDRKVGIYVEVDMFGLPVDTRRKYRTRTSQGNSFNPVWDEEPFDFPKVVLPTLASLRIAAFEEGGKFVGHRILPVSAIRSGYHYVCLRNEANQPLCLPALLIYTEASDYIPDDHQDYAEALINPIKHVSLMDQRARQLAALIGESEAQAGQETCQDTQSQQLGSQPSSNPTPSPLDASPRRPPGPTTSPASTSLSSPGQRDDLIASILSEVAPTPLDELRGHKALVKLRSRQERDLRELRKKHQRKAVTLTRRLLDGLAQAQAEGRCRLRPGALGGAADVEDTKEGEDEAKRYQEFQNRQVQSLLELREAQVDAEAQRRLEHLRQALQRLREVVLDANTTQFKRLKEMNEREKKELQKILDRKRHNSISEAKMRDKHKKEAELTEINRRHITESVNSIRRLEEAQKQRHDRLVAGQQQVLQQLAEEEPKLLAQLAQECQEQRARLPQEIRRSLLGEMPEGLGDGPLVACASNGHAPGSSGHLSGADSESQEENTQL
ADAM10 confirm – confirmation of inhibitors of human ADAM10. AID 743208. hit rate 1% among 2,100. ADAM10 QFRET peptide cleavage, EDANS fluorescence. inhibition, % at 6.95 µM. shares compounds with ADAM10 inh;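 active means inhibition above about 20% chosen separately for each screening run, limit read from the data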
ADAM17 counter – inhibits human ADAM17 in ADAM10 exosite counter-screen; ADAM17 QFRET peptide cleavage, EDANS fluorescence; inhibition, % at 6.95 µM; hit rate 0.5% among 2,100; shares compounds with ADAM10 inh; AID 743214;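 active means mean triplicate inhibition above the solvent-only control wells' mean plus 3 SD, cut at about 12% in these data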
ADAM10 ctr – ADAM10 inhibition, counter-screen for ADAM17 exosite hits; recombinant ADAM10, EDANS/DABCYL FRET peptide cleavage, 3 h; inhibition, % at 6.95 µM; hit rate 47% among 2,900; AID 743256; shares compounds with ADAM17 inh;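 active means mean inhibition over the triplicate runs exceeds the activity threshold set in the earlier primary screen, cut at about 20% in these data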
ADAM17 confirm – confirmation of inhibitors of human ADAM17. recombinant ADAM17, EDANS/DABCYL QFRET peptide cleavage. shares compounds with ADAM17 inh. AID 743257. hit rate 65% among 2,900. inhibition, % at 6.95 µM;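 active means mean inhibition across replicates above the hit cutoff set in the primary screen, cut at about 8.5% in these data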
A number is an active result; - = inactive; . = not tested or not shown.

SMILES	ADAM10 inh	PLCg1 inh	ADAM17 inh	proKLK7 act	PLC-beta3 inh	ADAM10 confirm	ADAM17 counter	ADAM10 ctr	ADAM17 confirm
CC(C)(C)c1ccc(OCCC(=O)Nc2cccc(S(=O)(=O)N3CCOCC3)c2)cc1	31.6	-	14.9	-	-	-	-	32.4	19.2
CCCCCc1cc(O)c2c(C)cc(=O)oc2c1	-	-	-	-	-	.	.	.	.
COc1cc2c(cc1OC)C(=O)N1[C@H]3c4cc(Cl)ccc4OC[C@@H]3[C@H](c3ccccc3)[C@]1(C)C(=O)N2	28.9	-	11.7	-	-	-	-	34.4	19.2
C=CC(=O)Nc1cccc(Oc2nc(Nc3ccc(N4CCN(C)CC4)cc3OC)ncc2Cl)c1	-	-	-	-	-	.	.	.	.
Nc1sc(-c2ccccc2)cc1C(=O)N1CCNCC1	-	-	-	-	-	.	.	.	.
COc1ccc(OCC(=O)Nc2c(Cl)ccc3nsnc23)cc1	-	-	-	-	-	.	.	.	.
C(/C=C\c1ccco1)=NN1CCN(Cc2cccc3ccccc23)CC1	-	-	-	-	-	.	.	.	.
CN1CCCC1CCNc1ccc2sc3ccccc3c(=O)c2c1 (stereo not drawn)	-	-	-	-	-	.	.	.	.
O=C(Nc1cccc(Cl)c1)c1cc(S(=O)(=O)NCCc2ccc(Cl)cc2)ccc1F	28.9	-	13.1	-	-	-	-	34.1	17.4
CC(C)C[C@H](NC(=O)c1nc[nH]c1C(=O)NCCCCCNC(=O)OC(C)(C)C)C(=O)OCc1ccccc1	29	-	14	-	-	-	-	42	21
Cc1ccccc1C(=O)N1CCN(c2ccc(NC(=O)c3ccco3)cc2Cl)CC1	-	-	-	-	-	.	.	.	.
Cc1csc(-c2cc(C(=O)NCc3ccc(F)cc3)n[nH]2)c1	-	-	-	-	-	.	.	.	.
COC(=O)C1=CC[C@@H](NC(=O)OC(C)(C)C)[C@H](O)[C@H]1O[Si](C)(C)C(C)(C)C	22	-	9.9	.	-	-	-	-	-
C=CCNC(=O)COC(=O)c1ccc(Cl)c(S(=O)(=O)N(Cc2ccccc2)c2ccccc2)c1	21.9	-	11.6	-	-	-	-	29.4	19.9
Cc1cccc(COc2ccccc2C(=O)N(C)CC(=O)Nc2cccc(F)c2)c1	23.4	-	11.3	-	-	-	-	-	12.7
Cc1ccc(S(=O)(=O)N(CC(=O)Nc2ccc(Cl)c([N+](=O)[O-])c2)C2CCCCC2)cc1	25	-	14	-	-	-	-	25	14
NC(=O)CC(NC(=O)c1ccc(Br)cc1)c1ccc(N2CCCCCCC2)c([N+](=O)[O-])c1 (stereo not drawn)	22.6	-	10.5	-	-	-	-	22.0	12.2
COc1ccccc1-c1nnc(SC/C(O)=C(\C#N)c2nc3ccccc3[nH]2)n1C1CCCCC1	28.3	-	8.7	-	-	-	-	-	-
CCO[C@@H]1OC(C(=O)N2CCN(Cc3ccc4c(c3)OCO4)CC2)=C[C@H](c2ccc3c(c2)OCO3)[C@H]1CCCO	-	-	-	-	-	.	.	.	.
COCCN1C(=O)[C@H]2C[C@@]13O[C@H](c1ccccn1)N=C3CC1c3ccccc3C[C@@]12C (stereo partly drawn)	-	-	-	-	-	.	.	.	.
Cc1cccc(C(=O)Nc2ccc(S(=O)(=O)N3CCOCC3)cc2C)c1	-	-	-	-	-	.	.	.	.
COC(=O)[C@@H](Cc1ccc(O)cc1)NC(=O)[C@H]1O[C@@H](n2cnc3c(=O)[nH]c(N)nc32)[C@H](O)[C@@H]1O	-	-	-	-	-	.	.	.	.
Cc1cc(C)c(CN2CCN(C(=O)Cn3cnc4c(NCc5ccccc5)ncnc43)CC2)c(C)c1	28.1	-	15.6	-	-	-	-	28.7	14.5
COC(=O)C1CN(C2CCCC2)CCS(=O)(=O)N1Cc1ccc(C)cc1 (stereo not drawn)	-	-	-	-	-	.	.	.	.
CN1C(C(=O)Nc2ccc(OC(F)(F)F)cc2)=CC(c2cccs2)=NS1(=O)=O	26	-	13	-	-	-	-	22	16
SMILES	ADAM10 inh	PLCg1 inh	ADAM17 inh	proKLK7 act	PLC-beta3 inh	ADAM10 confirm	ADAM17 counter	ADAM10 ctr	ADAM17 confirm
OC(c1ccccc1)c1nc(-c2csc3ccccc23)cs1 (stereo not drawn)	33.1	-	16.4	-	-	-	-	29.8	15.9
Cc1noc(C)c1COC(=O)c1cccc(S(=O)(=O)N2CCOCC2)c1	-	-	-	-	-	.	.	.	.
O=[N+]([O-])c1cc(C(F)(F)F)ccc1NCCc1c[nH]c2ccc(O)cc12	30.6	-	12.5	-	-	-	-	27.3	13.9
Cc1ccc(NC(=O)c2cc(S(=O)(=O)NCCc3ccccc3)ccc2F)cc1Cl	22.9	-	15.7	-	-	-	-	23.9	14.3
COc1ccc(-c2csc(NC(=O)c3ccco3)n2)cc1	-	-	-	-	-	.	.	.	.
CC(C)c1ccc(Nc2nc(NCc3ccco3)nc(N3CCOCC3)n2)cc1	30.6	-	11.9	-	-	-	-	22.6	12.9
COc1cc(O)c(CC=C(C)C)c(O)c1C(=O)CCc1ccc(O)cc1	24	-	12	-	-	-	-	52	26
CC1CN(C(=O)c2cccc(S(=O)(=O)N3CCN(c4ccc(F)cc4)CC3)c2)CC(C)O1 (stereo not drawn)	-	-	-	-	-	.	.	.	.
Cc1nonc1C1CCCN1Cc1cn[nH]c1-c1ccc(-c2ccccc2)cc1 (stereo not drawn)	33.2	-	16.8	-	-	-	-	29.8	18.9
CC(=O)N1c2ccc(S(=O)(=O)N3CCC(C(=O)N4CCN(c5cc(Cl)ccc5C)CC4)CC3)cc2CC1C (stereo not drawn)	23	-	18	-	-	-	-	30	17
COCCN1C[C@@H](CO)O[C@@H](n2cnc3c(NC4CC4)ncnc32)C1	-	-	-	-	-	.	.	.	.
COc1ccc(C=C(c2nc3ccccc3s2)c2nc3ccccc3s2)cc1O	20.1	-	8.6	-	-	-	-	24.6	13.9

Assay outcomes (PubChem BioAssay)
